# In PubChem BioAssay (Tox21):
# A number with no mark means an inactive call. Active and inactive are the calls of the source. The call rests on the fitted dose curve; in most records, active means well fitted cell-killing curve with a large enough effect in the repeat runs; inconclusive means weak or mixed curves, or effect the other way; inactive means flat fitted curve, though single readings scatter.
# Assay: qHTS assay to identify small molecule HDAC inhibitors - cell viability counter screen (AID 1259365); further: nearly all actives have a fitted effect of over 50% in size
# Conditions: HCT-116 viability, CellTiter-Glo ATP luminescence, 2 h; series mostly up to 92.4 µM; activity change, negative = cytotoxicity: at the top concentration
# Description: U.S. Tox21 Program National Center for Advancing Translational Sciences [NCATS] NIH Chemical Genomics Center [NCGC] U.S. Environmental Protection Agency [EPA] National Institutes of Environmental Health Sciences [NIEHS] National Toxicology Program [NTP] U.S. Food and Drug Administration [FDA] Tox21 Assay Overview: Histone deacetylases (HDACs) are a group of epigenetic enzymes that regulate gene expression by histone deacetylation. HDACs are capable of introducing epigenetic modifications and such aberrations contribute to the onset and progression of several human diseases, thus making HDACs a popular therapeutic target. For identifying endogenous class I/II HDAC inhibitors a homogenous, luminogenic HDAC I/II cell based assay was used to measure the relative activity of class I and II HDACs from cells. Wild type HCT-116 cells were used to screen Tox21 compound libraries for identifying class I/II HDAC inhibitors.
# Tox21 Assay Protocol Summary: HCT-116 cells were dispensed at 1,500 per well in 5uL of culture medium into white solid bottom 1536-well plates (Greiner Bio-One, Monroe, NC) using a Multidrop Combi (Thermo Scientific, Waltham, MA) dispenser. The assay plates were incubated at 37 C and 5% CO2 for an overnight, and then 23nL of compounds dissolved in DMSO and positive control were transferred using a Pintool station (Wako, San Diego, CA). The assay plates were incubated at 37C and 5% CO2 for 2hr. After compound treatment, 4uL of CellTiter-Glo reagent (Promega Corporation, Madison, WI) was added to each well of the assay plates using Flying Reagent Dispenser (FRD, Aurora Discovery, San Diego, CA) and incubated the assay plates at room temperature for 30min. The luminescence signal was quantified using a ViewLux plate reader (Perkin Elmer, Shelton, CT).
# On the % scale 0 is the no-effect control and ±100 the full control effect; potency means the concentration at half of the fitted maximal effect.
SMILES,"activity change, negative = cytotoxicity",Potency
CCCOC(=O)c1c(Cl)c(Cl)c(Cl)c(Cl)c1C(=O)OCCC,-11.1%,–
CCCC(=O)OC(=O)CCC,0.961%,–
CCC(Cl)CC(Cl)C(Cl)C(Cl)C(Cl)C(C)Cl (stereo not given),-3.08% [at 19 µM],–
CCN(CC)c1ccc(C(=C2C=CC(=[N+](CC)CC)C=C2)c2ccc(S(=O)(=O)O)cc2S(=O)(=O)[O-])cc1,–,21.7 µM (active)
C[C@H](CS)C(=O)N1CCC[C@H]1C(=O)O,0.269% [at 42.5 µM],–
COc1cc(C(C)=O)ccc1OCCCN1CCC(c2noc3cc(F)ccc23)CC1,-1.57% [at 42.5 µM],–
O=NN(CCCl)C(=O)NCCCl,1.04% [at 42.5 µM],–
CCOC(=O)Oc1ccc(CCNC(=O)[C@H](CCSC)NC(C)=O)cc1OC(=O)OCC,4.22% [at 42.5 µM],–
CCC(CO)(CO)CO,-1.92%,–
COc1cc(NC(C)CCCN)c2ncccc2c1 (stereo not given),-1.31% [at 42.5 µM],–
CC1C(C)(C)C2=C(C(=O)CCC2)C1(C)C (stereo not given),-0.324%,–
N[C@@H](Cc1cc(I)c(O)c(I)c1)C(=O)O,-0.262% [at 42.5 µM],–
COc1ccc(-c2cc(=S)ss2)cc1,1.2% [at 42.5 µM],–
CCCCCCCCCCCC(=O)OCC(O)CO (stereo not given),0.891%,–
O=C(O)c1ccc(O)cc1O,2.23%,–
COC(C)(C)OC,1.06%,–
O=C(O)c1cc(Cl)cc(Cl)c1O,11.6%,–
COc1ccc(N)c([N+](=O)[O-])c1,-2.68%,–
CN(C)CC/C=C1\c2ccccc2Sc2ccc(Cl)cc21,-4.12% [at 42.5 µM],–
COc1ccc(CCN(C)CCCN2CCc3cc(OC)c(OC)cc3CC2=O)cc1OC,0.721% [at 42.5 µM],–

SMILES,"activity change, negative = cytotoxicity",Potency
Cc1ccc2c(c1)CCCN2,-10.4%,–
CCN(CC)C(=O)/C(C#N)=C/c1cc(O)c(O)c([N+](=O)[O-])c1,6.92% [at 42.5 µM],–
CC(C(=O)O)c1ccc(C(=O)c2cccs2)cc1 (stereo not given),-0.0865% [at 42.5 µM],–
CCOC(=O)c1ccc(NC(=O)CN2CCCCC2)cc1,0.0715% [at 42.5 µM],–
Cc1ccc(Cl)cc1N,-1.96%,–
C/C(C=O)=C\c1ccccc1,2.24%,–
Cc1cc([N+](=O)[O-])ccc1N,-0.448%,–
CCN(CC)c1cccc(O)c1,0.418%,–
CCN(Cc1cccc(S(=O)(=O)O)c1)c1ccc(C(=C2C=CC(=[N+](CC)Cc3cccc(S(=O)(=O)O)c3)C=C2)c2ccccc2S(=O)(=O)[O-])cc1,–,12.2 µM (active)
CCN(CC)CCOc1ccccc1C(=O)CCc1ccccc1,-2.33% [at 42.5 µM],–
C=CC(=O)NC(C)C,1.08%,–
CC[C@@H](CO)NCCN[C@@H](CC)CO,2.77% [at 42.5 µM],–
CCCCC[C@H](O)/C=C/[C@H]1[C@H](O)CC(=O)[C@@H]1C/C=C\CCCC(=O)O,2.09% [at 42.5 µM],–
Nc1ccc(NC(=O)c2ccc(N)cc2)cc1,3.71%,–
C=C(C)c1ccccc1,2.14%,–
Cc1cc(CCC(=O)OCCOCCOCCOC(=O)CCc2cc(C)c(O)c(C(C)(C)C)c2)cc(C(C)(C)C)c1O,-6.5%,–
C=C(C)C(=O)OCCC(F)(F)C(F)(F)C(F)(F)C(F)(F)C(F)(F)C(F)(F)F,0.0512%,–
CCCCCCCCCCCCCCN(C)C,3.73% [at 19 µM],–
O=C(c1ccccc1)C1CCC1,-0.509%,–
C=CCOC(=O)COCCC(C)C,1.56%,–
